Test results from the supplement of paper PMC11732987, “Enantioselective OTUD7B fragment discovery through chemoproteomics screening and high-throughput optimisation” (Communications Chemistry, 2025).

What was measured:
Assay in all cases: log2 ratio of Biotin-Ahx-Ub-VS probe labelling (fragment/DMSO); higher = less target engagement (more negative = stronger competition), active = hit call of the paper (q ≤ 0.05, log2 ratio ≤ -1)
Settings in all cases: compound concentration: 200 uM; treatment time: 3 h
USP34 = USP34 (UniProt Q70CQ2)
Sequence of USP34 (Q70CQ2 whole entry, the tested form may be a part): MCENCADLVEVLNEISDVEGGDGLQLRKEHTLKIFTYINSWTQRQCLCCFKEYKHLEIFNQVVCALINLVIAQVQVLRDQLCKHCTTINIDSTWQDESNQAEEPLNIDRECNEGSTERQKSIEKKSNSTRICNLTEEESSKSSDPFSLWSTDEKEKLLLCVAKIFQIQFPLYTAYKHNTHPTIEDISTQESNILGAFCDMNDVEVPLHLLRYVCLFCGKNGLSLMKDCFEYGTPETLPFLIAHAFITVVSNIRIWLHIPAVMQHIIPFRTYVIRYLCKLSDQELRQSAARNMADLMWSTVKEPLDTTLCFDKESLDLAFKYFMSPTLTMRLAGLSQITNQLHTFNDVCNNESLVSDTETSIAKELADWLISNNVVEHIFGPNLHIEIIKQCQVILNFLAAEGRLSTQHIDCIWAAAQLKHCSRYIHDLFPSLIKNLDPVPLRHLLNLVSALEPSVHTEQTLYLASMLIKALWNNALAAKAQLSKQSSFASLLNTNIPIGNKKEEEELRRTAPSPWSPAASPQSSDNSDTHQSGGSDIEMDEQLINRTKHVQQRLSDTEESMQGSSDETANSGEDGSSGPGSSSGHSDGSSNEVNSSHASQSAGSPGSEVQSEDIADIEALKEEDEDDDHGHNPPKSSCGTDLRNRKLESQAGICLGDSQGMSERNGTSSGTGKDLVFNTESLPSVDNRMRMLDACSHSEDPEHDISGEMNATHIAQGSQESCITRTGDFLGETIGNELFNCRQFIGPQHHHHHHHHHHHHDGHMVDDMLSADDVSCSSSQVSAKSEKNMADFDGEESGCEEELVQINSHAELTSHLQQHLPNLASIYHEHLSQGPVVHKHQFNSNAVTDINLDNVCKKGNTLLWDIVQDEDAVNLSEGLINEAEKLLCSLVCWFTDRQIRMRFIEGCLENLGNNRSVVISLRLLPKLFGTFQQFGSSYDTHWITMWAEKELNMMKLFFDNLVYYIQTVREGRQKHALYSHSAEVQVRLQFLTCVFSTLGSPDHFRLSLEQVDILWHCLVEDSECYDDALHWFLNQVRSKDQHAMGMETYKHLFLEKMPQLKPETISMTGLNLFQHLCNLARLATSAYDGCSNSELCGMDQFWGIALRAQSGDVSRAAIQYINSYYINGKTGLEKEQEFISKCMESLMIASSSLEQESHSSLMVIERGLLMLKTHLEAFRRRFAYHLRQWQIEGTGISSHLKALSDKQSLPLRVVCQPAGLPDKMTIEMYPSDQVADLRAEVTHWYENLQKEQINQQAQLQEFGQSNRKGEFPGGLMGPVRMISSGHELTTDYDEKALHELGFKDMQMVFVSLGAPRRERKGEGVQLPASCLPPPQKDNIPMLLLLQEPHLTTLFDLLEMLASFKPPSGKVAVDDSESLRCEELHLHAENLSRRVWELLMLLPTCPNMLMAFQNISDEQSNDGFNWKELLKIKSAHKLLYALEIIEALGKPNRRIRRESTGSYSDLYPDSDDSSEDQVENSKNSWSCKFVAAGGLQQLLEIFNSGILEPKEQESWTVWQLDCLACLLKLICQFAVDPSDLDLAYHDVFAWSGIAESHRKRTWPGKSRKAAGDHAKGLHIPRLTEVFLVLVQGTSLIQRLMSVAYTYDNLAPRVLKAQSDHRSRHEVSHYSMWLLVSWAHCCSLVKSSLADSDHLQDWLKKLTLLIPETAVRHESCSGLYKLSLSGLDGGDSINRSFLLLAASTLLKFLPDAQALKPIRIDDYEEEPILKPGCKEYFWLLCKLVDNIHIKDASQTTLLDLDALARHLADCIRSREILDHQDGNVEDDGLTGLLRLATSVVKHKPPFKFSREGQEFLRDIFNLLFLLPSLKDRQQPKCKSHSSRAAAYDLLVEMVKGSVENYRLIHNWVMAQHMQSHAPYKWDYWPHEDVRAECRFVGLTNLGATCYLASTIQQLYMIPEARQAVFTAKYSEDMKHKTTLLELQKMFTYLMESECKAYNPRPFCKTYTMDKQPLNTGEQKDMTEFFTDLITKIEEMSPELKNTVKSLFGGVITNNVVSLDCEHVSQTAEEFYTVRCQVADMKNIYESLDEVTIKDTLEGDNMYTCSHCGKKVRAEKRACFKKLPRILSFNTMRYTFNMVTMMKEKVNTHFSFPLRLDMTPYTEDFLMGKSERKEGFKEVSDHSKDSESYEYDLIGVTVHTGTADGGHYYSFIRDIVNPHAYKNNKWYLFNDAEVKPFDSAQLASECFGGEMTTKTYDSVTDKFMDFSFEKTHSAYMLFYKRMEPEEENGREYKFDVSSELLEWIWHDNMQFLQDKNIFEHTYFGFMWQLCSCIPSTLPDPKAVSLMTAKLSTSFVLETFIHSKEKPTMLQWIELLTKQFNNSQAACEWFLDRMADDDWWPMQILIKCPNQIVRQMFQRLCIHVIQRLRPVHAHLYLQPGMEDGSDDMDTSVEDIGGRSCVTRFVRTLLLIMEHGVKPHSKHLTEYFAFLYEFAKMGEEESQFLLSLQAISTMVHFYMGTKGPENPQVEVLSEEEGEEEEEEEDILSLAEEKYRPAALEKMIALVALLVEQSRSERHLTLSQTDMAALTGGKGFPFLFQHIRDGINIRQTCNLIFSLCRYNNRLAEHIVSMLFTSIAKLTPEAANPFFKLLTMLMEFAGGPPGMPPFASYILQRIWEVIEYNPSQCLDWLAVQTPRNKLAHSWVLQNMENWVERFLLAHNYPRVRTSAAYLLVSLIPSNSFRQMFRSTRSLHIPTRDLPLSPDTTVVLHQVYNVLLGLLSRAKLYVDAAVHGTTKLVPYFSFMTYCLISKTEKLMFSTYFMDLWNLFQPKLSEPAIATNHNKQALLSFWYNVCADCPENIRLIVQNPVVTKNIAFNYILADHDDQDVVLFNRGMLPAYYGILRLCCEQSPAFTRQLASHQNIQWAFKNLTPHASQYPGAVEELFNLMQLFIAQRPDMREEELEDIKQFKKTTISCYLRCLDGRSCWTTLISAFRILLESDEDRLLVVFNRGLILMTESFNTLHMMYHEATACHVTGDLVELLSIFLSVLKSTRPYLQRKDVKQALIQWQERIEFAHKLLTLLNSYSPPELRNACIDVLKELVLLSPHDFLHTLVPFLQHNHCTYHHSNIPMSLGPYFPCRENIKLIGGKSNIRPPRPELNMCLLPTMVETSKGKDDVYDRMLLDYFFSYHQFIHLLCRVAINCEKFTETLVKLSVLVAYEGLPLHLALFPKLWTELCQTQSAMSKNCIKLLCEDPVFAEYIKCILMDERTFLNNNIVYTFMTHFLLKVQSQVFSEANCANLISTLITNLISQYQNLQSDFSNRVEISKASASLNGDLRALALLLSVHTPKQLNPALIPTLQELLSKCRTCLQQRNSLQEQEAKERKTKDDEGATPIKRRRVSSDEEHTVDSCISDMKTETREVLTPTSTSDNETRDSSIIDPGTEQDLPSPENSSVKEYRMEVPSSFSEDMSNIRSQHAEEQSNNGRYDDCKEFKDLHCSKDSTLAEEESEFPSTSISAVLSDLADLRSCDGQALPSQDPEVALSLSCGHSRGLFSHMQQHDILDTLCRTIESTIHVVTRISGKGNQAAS
Outline: (§1)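 Using Biotin-Ahx-Ub-VS at 0.5 µM final for 1 h, DUBs were labelled in HEK293T lysate (495 µg per sample) that had first been treated in triplicate with fragment at 200 µM or vehicle for 3 h. NeutrAvidin enrichment, LysC and trypsin digestion and diaPASEF LC-MS/MS followed. Spectronaut label-free quantities were global-median-normalised. Values are average log2 fragment/vehicle ratios by unpaired t-test, using proteins with ≥2 unique peptides.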

USP36 = target: T1, USP36 (UniProt Q9P275)
T1 sequence (whole entry): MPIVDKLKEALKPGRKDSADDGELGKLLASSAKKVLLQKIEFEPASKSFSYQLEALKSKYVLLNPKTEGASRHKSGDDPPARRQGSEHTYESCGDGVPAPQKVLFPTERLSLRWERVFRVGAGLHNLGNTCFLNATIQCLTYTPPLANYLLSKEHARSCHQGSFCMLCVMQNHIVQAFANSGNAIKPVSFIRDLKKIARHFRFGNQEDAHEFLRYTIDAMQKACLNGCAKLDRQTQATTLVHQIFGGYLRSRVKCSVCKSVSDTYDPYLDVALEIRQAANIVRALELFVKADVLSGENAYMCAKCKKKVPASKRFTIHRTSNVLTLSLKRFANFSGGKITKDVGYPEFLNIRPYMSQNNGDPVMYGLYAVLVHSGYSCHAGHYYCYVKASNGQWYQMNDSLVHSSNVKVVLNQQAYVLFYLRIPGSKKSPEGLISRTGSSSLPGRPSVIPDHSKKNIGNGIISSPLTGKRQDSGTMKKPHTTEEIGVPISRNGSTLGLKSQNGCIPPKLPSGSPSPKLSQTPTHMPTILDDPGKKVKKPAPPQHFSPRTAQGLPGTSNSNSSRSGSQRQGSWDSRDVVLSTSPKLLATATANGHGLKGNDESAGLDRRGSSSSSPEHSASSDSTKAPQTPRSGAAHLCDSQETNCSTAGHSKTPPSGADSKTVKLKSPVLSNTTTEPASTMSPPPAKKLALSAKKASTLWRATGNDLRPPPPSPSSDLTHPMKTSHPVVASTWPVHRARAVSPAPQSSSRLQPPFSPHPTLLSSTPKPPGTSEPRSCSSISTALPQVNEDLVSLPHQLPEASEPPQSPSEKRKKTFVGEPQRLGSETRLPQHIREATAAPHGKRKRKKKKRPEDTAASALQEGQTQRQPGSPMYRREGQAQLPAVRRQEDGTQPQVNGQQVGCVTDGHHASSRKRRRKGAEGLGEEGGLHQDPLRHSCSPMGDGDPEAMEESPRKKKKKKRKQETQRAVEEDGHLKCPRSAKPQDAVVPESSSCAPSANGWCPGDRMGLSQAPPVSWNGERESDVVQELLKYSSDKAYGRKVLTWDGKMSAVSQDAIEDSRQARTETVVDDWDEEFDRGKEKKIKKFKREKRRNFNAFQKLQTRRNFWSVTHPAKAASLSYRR
Outline: as §1

USP38 = target: T2, USP38 (UniProt Q8NB14)
T2 sequence (whole entry): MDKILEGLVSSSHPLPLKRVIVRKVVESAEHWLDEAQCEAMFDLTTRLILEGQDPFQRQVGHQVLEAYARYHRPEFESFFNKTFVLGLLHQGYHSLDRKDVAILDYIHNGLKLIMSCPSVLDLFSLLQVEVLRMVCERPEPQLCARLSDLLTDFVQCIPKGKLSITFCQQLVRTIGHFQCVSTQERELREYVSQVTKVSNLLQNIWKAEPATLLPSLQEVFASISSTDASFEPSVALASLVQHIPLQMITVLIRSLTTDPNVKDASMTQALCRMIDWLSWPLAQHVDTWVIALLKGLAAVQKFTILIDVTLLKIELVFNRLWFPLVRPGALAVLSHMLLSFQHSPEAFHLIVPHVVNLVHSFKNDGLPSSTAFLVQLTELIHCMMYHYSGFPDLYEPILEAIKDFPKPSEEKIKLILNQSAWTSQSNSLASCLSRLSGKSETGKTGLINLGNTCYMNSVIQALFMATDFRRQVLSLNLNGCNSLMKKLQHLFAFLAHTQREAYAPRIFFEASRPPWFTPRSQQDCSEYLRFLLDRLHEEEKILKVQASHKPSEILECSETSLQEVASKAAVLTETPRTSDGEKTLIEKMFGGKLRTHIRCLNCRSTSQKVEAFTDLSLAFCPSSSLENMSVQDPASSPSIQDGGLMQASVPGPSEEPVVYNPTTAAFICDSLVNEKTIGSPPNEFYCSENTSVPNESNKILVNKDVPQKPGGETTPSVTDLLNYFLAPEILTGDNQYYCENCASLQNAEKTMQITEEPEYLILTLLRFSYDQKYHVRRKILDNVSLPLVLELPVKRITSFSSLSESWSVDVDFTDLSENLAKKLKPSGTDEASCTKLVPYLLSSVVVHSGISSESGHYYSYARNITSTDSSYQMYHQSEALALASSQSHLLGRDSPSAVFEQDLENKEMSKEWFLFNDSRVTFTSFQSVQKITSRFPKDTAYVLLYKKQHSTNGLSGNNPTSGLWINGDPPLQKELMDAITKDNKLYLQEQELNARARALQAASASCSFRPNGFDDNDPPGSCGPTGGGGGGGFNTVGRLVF
Outline: as §1

USP39 = target: T3, USP39 (UniProt Q53GS9)
T3 sequence (whole entry): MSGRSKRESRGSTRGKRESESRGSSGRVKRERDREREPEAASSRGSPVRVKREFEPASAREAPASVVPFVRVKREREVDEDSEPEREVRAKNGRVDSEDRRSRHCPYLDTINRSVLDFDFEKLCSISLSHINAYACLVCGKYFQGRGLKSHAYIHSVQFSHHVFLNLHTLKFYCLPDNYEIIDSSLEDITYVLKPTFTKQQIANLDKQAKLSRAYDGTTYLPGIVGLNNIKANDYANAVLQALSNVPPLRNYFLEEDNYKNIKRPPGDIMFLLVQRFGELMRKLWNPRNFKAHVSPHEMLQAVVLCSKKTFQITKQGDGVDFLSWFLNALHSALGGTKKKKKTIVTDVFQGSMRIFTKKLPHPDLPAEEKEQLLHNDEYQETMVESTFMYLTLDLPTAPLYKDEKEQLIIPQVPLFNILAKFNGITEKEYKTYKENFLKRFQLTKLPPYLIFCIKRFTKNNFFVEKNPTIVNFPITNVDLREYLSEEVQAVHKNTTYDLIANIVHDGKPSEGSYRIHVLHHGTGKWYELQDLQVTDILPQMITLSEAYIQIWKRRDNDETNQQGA
Outline: as §1

USP4 = target: T4, USP4 (UniProt Q13107)
T4 sequence (whole entry): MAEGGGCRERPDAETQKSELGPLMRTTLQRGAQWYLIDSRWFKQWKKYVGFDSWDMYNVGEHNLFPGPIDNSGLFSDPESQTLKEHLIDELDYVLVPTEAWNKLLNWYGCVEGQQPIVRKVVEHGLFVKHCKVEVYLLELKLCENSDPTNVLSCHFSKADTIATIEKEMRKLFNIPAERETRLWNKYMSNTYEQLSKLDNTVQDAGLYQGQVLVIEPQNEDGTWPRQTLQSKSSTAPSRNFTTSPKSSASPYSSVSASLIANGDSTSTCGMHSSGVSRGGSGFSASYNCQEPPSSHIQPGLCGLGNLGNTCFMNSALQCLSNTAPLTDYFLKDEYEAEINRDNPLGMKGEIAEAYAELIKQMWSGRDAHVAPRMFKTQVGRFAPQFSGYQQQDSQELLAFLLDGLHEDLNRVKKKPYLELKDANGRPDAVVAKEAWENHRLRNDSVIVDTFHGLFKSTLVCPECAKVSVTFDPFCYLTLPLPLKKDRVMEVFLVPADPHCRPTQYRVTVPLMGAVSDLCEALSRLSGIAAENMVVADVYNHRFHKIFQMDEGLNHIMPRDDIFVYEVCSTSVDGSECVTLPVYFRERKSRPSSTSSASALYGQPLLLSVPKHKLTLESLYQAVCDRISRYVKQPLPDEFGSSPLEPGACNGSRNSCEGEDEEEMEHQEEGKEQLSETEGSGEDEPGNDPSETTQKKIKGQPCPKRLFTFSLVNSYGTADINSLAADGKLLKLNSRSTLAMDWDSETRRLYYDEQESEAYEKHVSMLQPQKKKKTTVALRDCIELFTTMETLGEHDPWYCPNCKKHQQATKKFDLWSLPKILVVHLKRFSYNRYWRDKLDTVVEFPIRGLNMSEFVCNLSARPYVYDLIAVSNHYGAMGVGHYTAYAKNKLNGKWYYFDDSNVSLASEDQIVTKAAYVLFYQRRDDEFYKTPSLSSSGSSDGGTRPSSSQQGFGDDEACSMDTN
Outline: as §1

Measured: log2 ratio of Biotin-Ahx-Ub-VS probe labelling

Cc1cccc(NC(=O)CCl)c1C
inactive: USP34 -0.304 | USP36 -0.363 | USP38 -0.389 | USP39 -0.513 | USP4 -0.269
